Measured values reported in PubChem BioAssay.
Calls of active or inactive are those of the source.

Assays:
[1] = tested on: Plasmodium falciparum Sir2 (PF13_0152, Sir2A); experiment: pfSir2 binders on small-molecule microarrays, primary screen, biochemical, small-molecule microarray, 635 nm fluorescence (AID 1098); conditions: small-molecule microarray binding, fluorescence 635 nm; higher = more signal;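 also: score merges spot fluorescence intensity with its signal-to-noise ratio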
[2] = small-molecule microarray binders of probe aDKK1, primary screen, biochemical, biotinylated probe, 635/667 nm fluorescence (AID 1099); conditions: higher = more signal;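 also: score merges 667nm spot fluorescence with signal to noise across triplicate slides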
[3] = small-molecule microarray binders of probe aCHRDL2, primary screen, biochemical, biotinylated probe, 635/667 nm fluorescence (AID 1100); conditions: higher = more signal
[4] = splicing luciferase reporter signal modulators, primary screen, spliceosome inhibition project, cell-based, HEK293, splice +/- reporter (AID 1101); conditions: luminescence, 24 h, higher = more signal, called active from +8 up or from −8 down;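 also: HEK293 cells carrying a splicing-competent luciferase reporter gene; test concentration not given here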
[5] = target: Fibroblast growth factor 10 (Homo sapiens) (UniProt O15520); experiment: FGF10 binders on small-molecule microarrays, primary screen, biochemical, small-molecule microarray, 635 nm fluorescence (AID 1102); conditions: FGF10 binding, fluorescence 635 nm, higher = more signal
Sequence of Fibroblast growth factor 10 (Homo sapiens) (O15520 whole entry, looked up): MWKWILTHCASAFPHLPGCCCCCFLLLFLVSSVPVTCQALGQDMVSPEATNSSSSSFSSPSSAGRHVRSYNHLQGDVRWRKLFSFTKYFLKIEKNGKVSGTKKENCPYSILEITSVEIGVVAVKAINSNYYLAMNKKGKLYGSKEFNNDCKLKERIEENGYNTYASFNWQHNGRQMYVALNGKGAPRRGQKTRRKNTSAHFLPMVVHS

[6] = tested on: glycogen synthase kinase-3 (GSK3A per assay name; protocol says GSK3B); experiment: GSK3 binders on small-molecule microarrays, primary screen, biochemical, small-molecule microarray, 635 nm fluorescence, GSK3A (AID 1103); conditions: small-molecule microarray binding, fluorescence 635 nm; higher = more signal; also: the record names both GSK3A and GSK3B
[7] = target: Epidermal growth factor receptor (Homo sapiens) (UniProt P00533); experiment: EGFR binders on small-molecule microarrays, primary screen, biochemical, small-molecule microarray, 635 nm fluorescence (AID 1104); conditions: EGFR binding, higher = more signal;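 also: score merges 667 nm emission intensity with spot signal to noise over triplicate slides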
Sequence of Epidermal growth factor receptor (Homo sapiens) (P00533 whole entry, looked up): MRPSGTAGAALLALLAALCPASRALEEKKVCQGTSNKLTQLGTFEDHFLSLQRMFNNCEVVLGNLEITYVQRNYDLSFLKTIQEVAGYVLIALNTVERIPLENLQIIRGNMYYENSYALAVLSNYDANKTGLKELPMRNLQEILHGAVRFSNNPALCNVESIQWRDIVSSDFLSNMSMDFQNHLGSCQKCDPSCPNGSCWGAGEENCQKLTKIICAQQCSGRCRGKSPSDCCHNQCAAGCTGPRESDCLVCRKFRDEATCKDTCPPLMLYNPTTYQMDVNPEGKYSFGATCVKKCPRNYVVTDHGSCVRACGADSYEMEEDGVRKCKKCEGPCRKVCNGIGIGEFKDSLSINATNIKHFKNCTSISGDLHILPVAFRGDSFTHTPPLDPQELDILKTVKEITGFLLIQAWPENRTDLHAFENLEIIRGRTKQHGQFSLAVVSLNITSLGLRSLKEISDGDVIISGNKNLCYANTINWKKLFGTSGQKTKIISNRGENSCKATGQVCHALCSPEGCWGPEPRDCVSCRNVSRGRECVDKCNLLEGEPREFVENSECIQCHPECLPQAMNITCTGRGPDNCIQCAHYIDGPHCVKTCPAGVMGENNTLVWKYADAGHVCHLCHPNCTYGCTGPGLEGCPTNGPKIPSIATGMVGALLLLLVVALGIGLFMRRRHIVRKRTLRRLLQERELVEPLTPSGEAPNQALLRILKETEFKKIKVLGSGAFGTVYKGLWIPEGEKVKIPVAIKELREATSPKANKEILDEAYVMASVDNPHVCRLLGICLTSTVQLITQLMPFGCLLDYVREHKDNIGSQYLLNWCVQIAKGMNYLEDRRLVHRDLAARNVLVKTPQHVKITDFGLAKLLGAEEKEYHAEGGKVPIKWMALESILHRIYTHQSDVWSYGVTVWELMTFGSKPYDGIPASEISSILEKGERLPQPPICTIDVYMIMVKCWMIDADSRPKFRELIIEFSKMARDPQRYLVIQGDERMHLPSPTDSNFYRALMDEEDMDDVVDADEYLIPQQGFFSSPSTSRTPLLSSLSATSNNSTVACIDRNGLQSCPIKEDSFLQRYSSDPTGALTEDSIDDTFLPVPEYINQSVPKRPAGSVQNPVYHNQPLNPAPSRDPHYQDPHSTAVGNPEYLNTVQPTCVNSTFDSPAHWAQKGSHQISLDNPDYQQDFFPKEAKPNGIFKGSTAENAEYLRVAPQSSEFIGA

[8] = target: Follistatin-related protein 3 (Homo sapiens) (UniProt O95633); experiment: FSTL3 binders on small-molecule microarrays, primary screen, biochemical, small-molecule microarray, 635 nm fluorescence (AID 1105); conditions: FSTL3 binding, higher = more signal;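 also: score merges emission near 667 nm and signal to noise per printed spot across three slides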
Sequence of Follistatin-related protein 3 (Homo sapiens) (O95633 whole entry, looked up): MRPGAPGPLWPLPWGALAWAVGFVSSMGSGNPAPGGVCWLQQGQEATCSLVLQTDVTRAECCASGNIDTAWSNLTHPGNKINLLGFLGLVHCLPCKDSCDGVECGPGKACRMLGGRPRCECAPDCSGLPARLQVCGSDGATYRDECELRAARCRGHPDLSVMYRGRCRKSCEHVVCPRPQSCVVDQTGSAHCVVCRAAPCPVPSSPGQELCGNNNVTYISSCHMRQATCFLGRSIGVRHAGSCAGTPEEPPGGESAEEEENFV

[9] = target: Dickkopf-related protein 1 (Homo sapiens) (UniProt O94907); experiment: DKK1 binders on small-molecule microarrays, primary screen, biochemical, small-molecule microarray, 635 nm fluorescence scan (AID 1106); conditions: DKK1 binding, higher = more signal;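 also: score merges emission near 667 nm with signal to noise over three replicate slides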
Sequence of Dickkopf-related protein 1 (Homo sapiens) (O94907 whole entry, looked up): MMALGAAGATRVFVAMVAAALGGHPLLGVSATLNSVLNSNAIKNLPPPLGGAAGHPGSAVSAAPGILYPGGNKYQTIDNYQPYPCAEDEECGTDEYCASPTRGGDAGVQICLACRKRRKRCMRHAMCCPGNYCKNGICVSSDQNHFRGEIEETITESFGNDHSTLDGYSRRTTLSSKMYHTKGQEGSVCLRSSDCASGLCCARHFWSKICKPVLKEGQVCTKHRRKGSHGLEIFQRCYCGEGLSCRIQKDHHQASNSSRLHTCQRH

[10] = tested on: Inhibin beta A chain (activin A); experiment: INHBA (activin A) binders on microarrays, primary screen, biochemical, small-molecule microarray, 635 nm fluorescence scan (AID 1107); conditions: small-molecule microarray binding, higher = more signal;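 also: mouse activin A protein probed at 4.33 µg/mL on printed slides; score merges bound-protein fluorescence near 667 nm with spot signal-to-noise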
[11] = tested on: Human papillomavirus type 1a protein E7 (residues 44-93); experiment: HPV1a E7 fragment binders on microarrays, primary screen, biochemical, small-molecule microarray, residues 44-93, 635 nm fluorescence (AID 1108); conditions: small-molecule microarray binding, fluorescence 635 nm; higher = more signal;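 also: E7 fragment applied at 1 µg/mL in TBST for 1 h at 4 C; score combines spot fluorescence with its signal to noise ratio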
[12] = modulators of HCV replicon luciferase signal, primary screen, HCV replication inhibitor project, Huh7 cells, luciferase reporter (AID 1109); conditions: 48 h, higher = more signal;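 also: huh7 hepatoma cells harbouring a luciferase neomycin HCV replicon reporter; luciferase luminescence as measure of HCV replicon replication; test concentration not given here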
[13] = target: Left-right determination factor 2 (Homo sapiens) (UniProt O00292); experiment: LEFTY2 binders on small-molecule microarrays, primary screen, biochemical, small-molecule microarray, 635 nm fluorescence scan (AID 1110); conditions: LEFTY2 binding, higher = more signal
Sequence of Left-right determination factor 2 (Homo sapiens) (O00292 whole entry, looked up): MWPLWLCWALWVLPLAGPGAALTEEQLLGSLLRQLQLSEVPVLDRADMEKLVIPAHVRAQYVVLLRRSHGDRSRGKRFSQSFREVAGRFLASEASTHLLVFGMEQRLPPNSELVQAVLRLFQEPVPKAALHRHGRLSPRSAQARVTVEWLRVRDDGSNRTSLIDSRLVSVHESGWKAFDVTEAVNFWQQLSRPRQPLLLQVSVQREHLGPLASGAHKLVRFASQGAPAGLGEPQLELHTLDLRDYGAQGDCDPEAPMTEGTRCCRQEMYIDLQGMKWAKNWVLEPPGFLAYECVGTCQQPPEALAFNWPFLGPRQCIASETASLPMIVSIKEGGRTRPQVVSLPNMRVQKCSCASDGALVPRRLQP

[14] = target: Calmodulin-1 (Homo sapiens) (UniProt P0DP23); experiment: CALM1 binders on microarrays, EGTA buffer, profiling panel, biochemical, small-molecule microarray, Cy5-labelled CALM1 (AID 1111); conditions: Cy5-CALM1 binding fluorescence, higher = more signal;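 also: labelled calmodulin applied in Tris saline Tween buffer holding calcium plus EGTA and DTT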
[15] = target: Calmodulin-1 (Homo sapiens) (UniProt P0DP23); experiment: calcium-bound CALM1 binders on microarrays, profiling panel, artefact control for SMM control-protein annotation, biochemical, small-molecule microarray, Cy5-labelled CALM1, plus calcium (AID 1112); conditions: Cy5-CALM1 binding fluorescence, higher = more signal;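 also: score merges spot fluorescence with signal to noise from triplicate slides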
[16] = small-molecule microarray binders of probe aWnt5a, primary screen, biochemical, biotinylated probe, 635/667 nm fluorescence (AID 1113); conditions: higher = more signal;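 also: score merges 667 nm fluorescence intensity with signal-to-noise per printed feature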
[17] = small-molecule microarray binders of probe aShh, primary screen, biochemical, biotinylated probe, 635/667 nm fluorescence (AID 1114); conditions: higher = more signal;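 also: probe is biotin-labelled aShh protein from a stem cell growth factor screen; measures binding of labelled protein to compounds printed on the slide; score merges feature fluorescence at 667 nm with signal-to-noise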
[18] = small-molecule microarray binders of probe aNog, primary screen, biochemical, biotinylated probe, 635/667 nm fluorescence (AID 1115); conditions: higher = more signal;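 also: probe is biotinylated aNog protein used at 0.15 µg/mL for 1 h at 4 C; z-score combines 667 nm fluorescence of each spot with its signal to noise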
[19] = target: Torsin-1A-interacting protein 1 (Homo sapiens) (UniProt Q5JTV8); experiment: LAP1 binders from COS7 cell lysate, primary screen, small-molecule microarray, 635/667 nm fluorescence (AID 1116); conditions: COS7-hLAP1 lysate binding, 635 nm fluorescence, higher = more signal
Sequence of Torsin-1A-interacting protein 1 (Homo sapiens) (Q5JTV8 whole entry, looked up): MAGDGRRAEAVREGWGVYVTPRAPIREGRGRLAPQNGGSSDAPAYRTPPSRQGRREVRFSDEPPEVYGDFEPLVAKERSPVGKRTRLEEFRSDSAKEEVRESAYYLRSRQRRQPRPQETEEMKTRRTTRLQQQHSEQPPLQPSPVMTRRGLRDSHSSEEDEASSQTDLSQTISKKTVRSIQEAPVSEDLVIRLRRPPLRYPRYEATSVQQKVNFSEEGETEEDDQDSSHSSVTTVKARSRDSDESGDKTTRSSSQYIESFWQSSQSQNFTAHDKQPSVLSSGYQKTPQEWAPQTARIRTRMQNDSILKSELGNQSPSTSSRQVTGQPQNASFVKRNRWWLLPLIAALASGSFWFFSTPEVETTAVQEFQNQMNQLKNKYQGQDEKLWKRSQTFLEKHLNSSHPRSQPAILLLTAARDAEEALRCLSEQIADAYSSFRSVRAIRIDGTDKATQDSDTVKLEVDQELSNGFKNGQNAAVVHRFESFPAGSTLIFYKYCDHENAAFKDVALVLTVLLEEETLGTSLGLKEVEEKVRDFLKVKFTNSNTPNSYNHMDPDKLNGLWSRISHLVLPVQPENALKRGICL

[20] = target: Alpha-bungarotoxin (Bungarus multicinctus) (UniProt P60615); experiment: alpha-bungarotoxin binders on microarray, profiling panel, artefact control for SMM control protein annotation, biochemical, small-molecule microarray, Alexa647 label, 635/667 nm fluorescence (AID 1117); conditions: alpha-BTX-A647 binding fluorescence, higher = more signal
Sequence of Alpha-bungarotoxin (Bungarus multicinctus) (P60615 whole entry, looked up): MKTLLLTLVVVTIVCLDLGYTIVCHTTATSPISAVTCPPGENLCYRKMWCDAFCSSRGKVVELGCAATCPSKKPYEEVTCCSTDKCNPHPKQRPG

SMILES | composite z-score [1] | composite z-score [2] | composite z-score [3] | z-score [4] | composite z-score [5] | composite z-score [6] | composite z-score [7] | composite z-score [8] | composite z-score [9] | composite z-score [10] | composite z-score [11] | z-score [12] | composite z-score [13] | composite z-score [14] | composite z-score [15] | composite z-score [16] | composite z-score [17] | composite z-score [18] | composite z-score [19] | composite z-score [20]
C=C(CCCC)/C(=C/C[C@H](OC(C)=O)c1cccc(OCCO)c1)c1cc(C(=O)OC)ccc1OC | 0.286 | -0.197 | -0.096 | -0.325 (inactive) | 0.148 | -0.157 | -0.842 | -0.574 | -0.344 | 0.518 | -0.323 | -1.95 | -0.277 | -0.343 | -1.12 | -0.0721 | 0.0062 | 0.257 | 0.455 | -0.0712
CCCC[C@@H](O)C1=C(COC)Cn2c(=O)n(-c3ccccc3)c(=O)n2[C@H]1CO | -0.0092 | -0.399 | -0.318 | -0.446 (inactive) | 0.035 | 0.0617 | -0.464 | -0.0013 | -0.184 | 0.749 | -0.877 | 1.36 | -0.1 | -0.97 | -0.694 | -0.172 | -0.2 | 0.474 | 0.0334 | -0.115
NCCCC[C@@H]1NC(=O)[C@H]2C[C@@H](C(=O)O)[C@@H](c3cccc(OCCO)c3)N2C1=O | 1.61 | 1.21 | 0.752 | -0.615 (inactive) | 1.51 | 1.35 | 1.53 | 1.53 | 1.62 | 1.03 | 1.4 | -1.56 | 1.53 | 0.441 | -0.197 | 0.0017 | 0.166 | 1.33 | 1.07 | 2.12
COCCOC(=O)N1C(=O)[C@@]2(c3cc(C#CCNC(N)=O)ccc31)[C@H](C(=O)NC[C@H](O)c1ccccc1)[C@H]1C(=O)O[C@H](c3ccccc3)[C@H](c3ccccc3)N1[C@@H]2c1ccc(OCCO)cc1 | 1.44 | 0.398 | 0.782 | -0.204 (inactive) | 0.872 | 0.939 | 0.565 | 0.898 | 0.301 | 0.649 | 1.11 | 0.724 | 0.319 | 0.565 | 0.442 | -0.0459 | 0.13 | 1.09 | 1.47 | 0.41
C#CCN(C/C=C/c1ccccc1)[C@H](CO[Si](C)(C)C(C)(C)C)c1ccccc1 | 0.209 | -0.454 | -0.541 | -0.736 (inactive) | 0.108 | -0.871 | -0.468 | -0.261 | -0.156 | -0.0543 | -0.115 | -2.36 | 0.301 | -0.488 | -1.03 | -0.0403 | -0.0553 | -0.565 | -0.221 | -0.482
CC=CC(O)C1C=CC2C(=O)N(C)C(=O)C2N1NC(=O)OC(C)(C)C (stereo not given) | 0.589 | 0.112 | -0.388 | 1.54 (inactive) | 0.216 | 0.423 | 0.271 | 0.864 | 0.739 | 1.04 | -1.08 | 0.381 | 0.478 | 0.127 | -0.516 | -0.101 | -0.206 | -0.135 | 0.512 | 0.277
N#Cc1ccc(C(O)C2C=CC3C(=O)N(c4ccccc4)C(=O)C3N2Nc2ccc([N+](=O)[O-])cc2)cc1 (stereo not given) | 1.37 | 0.904 | 1.16 | 0.448 (inactive) | 0.395 | 1.09 | -0.175 | 0.516 | -0.274 | 0.958 | 0.632 | -1.2 | 0.0058 | 2.16 | 1.14 | 0.222 | 0.0434 | 0.595 | 1.69 | 1.96
CCCCNC(=O)c1ccc(C#C[Si](C)(C)C)c(OC(C)=O)c1 | -0.0653 | -0.31 | -0.509 | -0.176 (inactive) | 0.458 | 0.419 | 0.315 | 0.384 | 0.374 | 0.58 | 0.315 | 0.93 | 0.431 | -0.262 | -0.834 | -0.191 | 0.0952 | -0.185 | 0.37 | 0.25
C[N+](C)(C)CCCCCCNC(=O)[C@@H]1C[C@@H]2C(=O)N[C@@H](Cc3ccccc3)C(=O)N2[C@@H]1c1ccc(O)cc1 | 1.61 | -0.409 | -0.578 | 0.372 (inactive) | 1.21 | 0.89 | 0.776 | 1.48 | 0.92 | 0.633 | 1.32 | 0.389 | 1.27 | -0.193 | -0.927 | -0.0236 | -0.156 | 0.0498 | 1.41 | 1.54
C=CC[C@]1(C(=O)N(C)C)COC(c2ccc(OCCCO)cc2)=N1 | 1.6 | 0.98 | 1.26 | -0.858 (inactive) | 0.772 | 0.248 | -0.737 | -0.438 | -0.0393 | 0.465 | 0.326 | 1.55 | -0.616 | 2.62 | -0.372 | -0.113 | 0.334 | -0.246 | 2.09 | 0.113
[N-]=[N+]=NCc1ccccc1C[C@]1(C(=O)N2CCOCC2)N=C(c2ccc(OCCCO)cc2)O[C@H]1c1ccccc1CN=[N+]=[N-] | 1.33 | 1.42 | 1.39 | -1.2 (inactive) | 1.39 | 0.935 | -0.134 | 0.217 | -0.275 | 1.43 | 0.344 | -2.48 | -0.0716 | 2.49 | 1.28 | 0.653 | 0.564 | 0.967 | 2.79 | 2.74
